Screen size: about 2,000 compounds; about 190 (9.5%) were called active. Another 14% or so got no clear call; they are omitted.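 Rule for the calls: active = fitted activation curve crossing 40% at a concentration no higher than the sample's top valid tested dose; inconclusive = flat fitted curve at 30% to 70% activation, or poor curve fit; inactive = signal decrease, flat curve within 30%, or the rest.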 A selection follows.
test: HSF-1 reporter activators over prolonged exposure, confirmation, cell-based, mouse, luciferase, cherry-pick, dose (AID 602296); conditions: NIH3T3-HGL HSF-1 response element luciferase, 48 h; series mostly up to 26 µM; activation: at the top concentration;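 note: test compounds applied by themselves with no MG132 co-treatment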

activation, inactive:
COc1cc(-c2nc(-c3ccc4c(c3)-c3ccccc3S4(=O)=O)c(-c3ccccc3)[nH]2)cc(OC)c1O -40.3%, CCC(=O)Nc1c(S(=O)(=O)c2ccccc2)c2nc3ccccc3nc2n1C(C)c1ccccc1 (stereo not given) -20.5%, CCOc1cc(/C=C2/C(=O)ON=C2C)ccc1OCc1ccc(F)cc1 44.8%, O=C(CSc1ncn[nH]1)c1cccc([N+](=O)[O-])c1 -0.937%, COc1cc(-c2nnc3sc(Cc4ccc(Cl)cc4)nn23)cc(OC)c1OC -27.6%, O=C(CN(C(=O)c1csnn1)c1ccc(F)c(Cl)c1)NCc1ccc(F)cc1 -5.21%, CC(C)(C)Cc1nc2ccccc2n1CCc1ccccc1 -18.4%, COC(=O)c1ccc(CSc2nc3ccccc3c(=O)n2CC(C)C)o1 11%, CC(c1ccc(F)cc1)n1c(Cn2ncc3ccccc3c2=O)n[nH]c1=S (stereo not given) 12.2%, OC(CNCc1ccco1)Cn1c2ccc(Br)cc2c2cc(Br)ccc21 (stereo not given) 3.97%, COc1ccccc1N1CCN(C(=O)c2ccc3c(=O)n(Cc4ccco4)c(=S)[nH]c3c2)CC1 4.32%, CCCCNC(=S)N(Cc1ccco1)Cc1cc2cc3c(cc2[nH]c1=O)OCCO3 -47%, O=C1N/C(=C\c2ccc(O)cc2)C(O)=C1C=NCc1ccccc1 -52%, Cc1cccc(C(C#N)c2ccc(Cl)nn2)c1 (stereo not given) 5.31%, COc1ccc2[nH]c(C)c(CCNc3ccc(C(F)(F)F)cc3[N+](=O)[O-])c2c1 -55.4%, O=S(=O)(c1ccccc1)c1ncc(C(F)(F)F)cc1Cl -104%, O=C(CCCn1c(=S)[nH]c2ccc(Br)cc2c1=O)NCC1CCCO1 (stereo not given) 2.17%, COc1ccc(C(=O)N(C)CC(O)c2ccccc2)cc1OC1CCN(C(C)=O)CC1 (stereo not given) -5.01%, O=C1c2ccccc2-c2onc3ccc(N4CCCC4)c1c23 26.1%, COC(=O)Cc1ccc(NC(=O)c2ccc(C)c(C)c2)cc1 -71.3%, CCOC(=O)c1c(S(=O)(=O)NCC2CCN(CCc3cccs3)CC2)c(C)n(C)c1C 5.71%, Cc1nn(C)c(Oc2ccccc2)c1CCNS(=O)(=O)c1ccc(Cl)cc1 -52.3%, CN1C(=O)C2(c3ccccc31)N(C)CC(c1ccccn1)C21SC(=S)N(Cc2ccco2)C1=O (stereo not given) -66.3%, COC(=O)C1=C(C)NC(=S)NC1c1ccc(-c2cccc(Cl)c2)o1 (stereo not given) -17.3%, Cc1ccc(C(c2c(C)nn(-c3ccccc3)c2N)c2c(C)nn(-c3ccccc3)c2N)cc1 -5.45%, COc1cc(CNC2CCCC2)cc(OC)c1 2.54%, CCn1c(SCC(=O)N2CCOCC2)nc2oc3c(Cl)cc(Cl)cc3c(=O)c2c1=O 7.32%, CC(=O)c1ccc(NC(=O)CCCN2C(=O)/C(=C/C(C)=C/c3ccccc3)SC2=S)cc1 -9.9%, Cc1noc(C)c1COC(=O)c1ccccc1Oc1ccccc1 -13.4%, CCc1nnc(NC(=O)C(NC(=O)c2ccccc2Cl)C(C)C)s1 (stereo not given) -4.42%, COC(=O)c1sccc1NC(=O)Nc1cccc(F)c1 -0.711%, Cc1cc(SCC(=O)N/N=C/c2ccc(O)c(O)c2)c(C)cc1Br -70.1%, Cn1c(SCc2cccc(C(F)(F)F)c2)nnc1-c1ccco1 6.26%, Clc1ccc(CSc2nnc(-c3sccc3-n3cccc3)o2)cc1 -42.5%, Fc1ccc(Sc2ccccc2CNC2=NCCN2)cc1 -23.8%, O=S(=O)(c1ccc(Cl)c(NC(=S)N/N=C/c2ccc(O)cc2)c1)N1CCOCC1 -6.39%, O=c1c(Cl)cc(Cl)nn1-c1ccccc1 -99.9%, CCc1cc2c(SCC#N)ncnc2s1 11.3%, CCOC(=O)CC(NC(=O)C1c2ccccc2Oc2ccccc21)c1ccccc1Cl (stereo not given) -4.99%, COc1cccc(-c2c(C#N)c(N)nc3c2c(C)nn3-c2ccccc2)c1O -40.7%, O=C(COC(=O)/C=C/c1cccc([N+](=O)[O-])c1)NCc1ccco1 -2.07%, CN(C)c1ccc(C(CNC(=O)c2ccccc2)c2c[nH]c3ccccc23)cc1 (stereo not given) -28.5%, CCOC(=O)CC1C(=O)NCCN1S(=O)(=O)c1cc(Cl)c(Cl)cc1Cl (stereo not given) 9.36%, O=C(CCC1CCCC1)N=C1SC2CS(=O)(=O)CC2N1c1ccccc1F (stereo not given) 0.463%, S=c1nc(SCc2ccccc2)[nH]c2ccccc12 2.98%, O=C(Nc1ccc(OCC(F)(F)C(F)F)c(C(F)(F)F)c1)c1ccccc1O -78.6%, CC(C)N(Cc1ccccc1)C(=O)COC(=O)/C=C/c1cnc2ccccc2n1 10.3%, CCN(CCCNC(=O)CCCN1C(=O)COc2ccc(C)cc21)c1cccc(C)c1 -34.6%, Cc1ccc(C)c(NC(=O)CS(=O)(=O)c2cn(C)c3ccccc23)c1 -5.97%, Cc1ccc(NC2OC(CO)C(O)C2O)cc1[N+](=O)[O-] (stereo not given) 5.31%, COc1cccc(/C=N/Nc2ccc([N+](=O)[O-])cn2)c1O -99.1%, CCCC(=O)O/N=C(\c1ccccc1)c1ccncc1 -17.2%, COc1ccc(C)cc1NC(=O)CSc1nnc(COc2ccc(Cl)cc2)n1Cc1ccco1 -95.2%, Cc1nc2ccccc2n1CC(O)COCC1CC=CCC1 (stereo not given) -34.1%, Cc1cccc(-[n+]2c(C)cc(C)c3c(=O)[nH]c(=O)[nH]c32)c1 2.83%, O=C1CSC(=S)N1/N=C/c1cccc(C(F)(F)F)c1 19%, CN(C)CCCCNCCCNC(=O)/C=N\O 12.4%, CN(c1cccc(NC(=O)CN(c2cccc(Cl)c2)S(=O)(=O)c2ccc(Cl)cc2)c1)S(C)(=O)=O -55.2%, CC1CN(C(=O)CS(=O)(=O)Cc2ccccc2)CC(C)O1 (stereo not given) 5.95%, Cc1ccc(C(=O)/C=C/c2cc(Br)cc(Br)c2O)o1 2.94%, Cc1c(-n2cc(C(=O)c3ccccc3O)cc(C#N)c2=O)c(=O)n(-c2ccccc2)n1C 11.6%, O=C(/C=C/c1ccc(Cl)cc1Cl)N(Cc1ccccc1)C1CCS(=O)(=O)C1 (stereo not given) -14.7%, OCC1(Cc2cccc(C(F)(F)F)c2)CCN(Cc2cc3ccccc3o2)CC1 -20.1%, Cc1ccc(S(=O)(=O)c2c(N)n(-c3ccccc3)c3nc4ccccc4nc23)cc1 8.69%, CN(CC(=O)Nc1ccccc1Cl)CC(=O)Nc1c(F)cccc1F -16%
